High-throughput results as filed in PubChem BioAssay.
RORg inh = ROR gamma (mouse) transcription inhibition | Drosophila S2 Gal4-RORgamma UAS-luciferase reporter, 20 h | Potency, µM (series often up to 53.6 µM), actives largely listed as inhibitors | hit rate 5.4% among 310,000 | AID 2551; note: nearly all actives have a fitted effect of over 60% in size
Target sequence (P51450 whole entry, looked up, the tested form may be a part): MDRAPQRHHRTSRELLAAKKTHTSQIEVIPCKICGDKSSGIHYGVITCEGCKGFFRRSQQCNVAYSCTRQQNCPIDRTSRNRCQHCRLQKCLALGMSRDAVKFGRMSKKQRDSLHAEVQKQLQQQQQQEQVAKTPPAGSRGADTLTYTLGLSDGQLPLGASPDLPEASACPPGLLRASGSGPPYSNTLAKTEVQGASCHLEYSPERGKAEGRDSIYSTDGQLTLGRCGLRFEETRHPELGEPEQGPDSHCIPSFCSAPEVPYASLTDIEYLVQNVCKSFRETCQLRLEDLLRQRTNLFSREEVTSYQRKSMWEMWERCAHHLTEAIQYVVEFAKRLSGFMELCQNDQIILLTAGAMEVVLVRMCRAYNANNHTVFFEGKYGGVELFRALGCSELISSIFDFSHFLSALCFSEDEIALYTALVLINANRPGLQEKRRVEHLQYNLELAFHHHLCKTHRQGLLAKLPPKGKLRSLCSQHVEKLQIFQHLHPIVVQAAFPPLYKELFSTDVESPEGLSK
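ROR gamma transcriptional activity was tracked as Gal4-UAS luciferase output in stably transfected Drosophila Schneider cells, with compound added 1 hr before 700 uM copper sulfate induction and a 20 hr ambient-temperature incubation.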
Luc counter = counter-screen: inhibitors of Kinase-Glo firefly luciferase. Kinase-Glo luciferase, ATP luminescence, 8 min. Potency, µM (top dose mostly 38.3 µM), usual class: inhibitors. hit rate 0.28% among 200,000. AID 1379; note: nearly all actives have a fitted effect of over 60% in size
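Kinase-Glo luciferase light output from ATP and luciferin was measured with 10 uM ATP, within the enzyme's linear range. Buffer: 50 mM imidazole pH 7.2, 50 mM KCl, 7 mM MgCl2, 0.01% Tween 20, 0.05% BSA; luminescence read after 8 min at ambient temperature.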
Gal4-VP16 FLuc = Gal4-VP16 reporter inhibition counter-screen | Drosophila S2 Gal4-VP16 UAS-luciferase, luminescence, 20 h | AID 2546 | Potency, µM (doses to about 53.6 µM), most hits filed as inhibitors | hit rate 3.5% among 310,000;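 note: Gal4-VP16 expression switched on by copper sulfate through the metallothionein promoter; nearly all actives have a fitted effect of over 50% in size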
Large screens that a line does not name were inactive. Sampled rows, rich in hits. Any-hit rate of the full collection: about 6.2%. Calls come from the whole dose curve; as a rule, active = well fitted curve in the direction sought with a large enough effect; inconclusive = small, poorly fitted or top-dose-only effect, or another doubt; inactive = no such curve, though single readings can be large; an effect the other way counts as inactive or inconclusive.

O=C(NCNC(=O)c1ccccc1)c1ccccc1	none
CCOC(=O)N1CCN(C(=O)C(C)N(c2ccc(Oc3ccccc3)cc2)S(C)(=O)=O)CC1 (configuration not stated)	none (no result: Gal4-VP16 FLuc)
COc1cccc(-c2nc(CS(=O)(=O)CC(=O)Nc3cc(F)ccc3F)c(C)o2)c1	none (no result: Luc counter)
Cc1cc2ccccc2c(=O)n1CC(=O)NCc1ccco1	none
C/C=C(\C)C(=O)O[C@H]1C[C@@]2(C)CCC(C(C)C)C2(O)CC[C@@]1(C)O (some centres not stated)	none
CCCn1c(C(C)Nc2nc(-c3ccc(C)cc3)cs2)nc2ccccc21 (configuration not stated)	RORg inh 5.6µM, Gal4-VP16 FLuc 18µM (no result: Luc counter)
O=C(CN(CC1CCCO1)C(=O)CNS(=O)(=O)c1ccc(F)cc1)NCc1ccc(F)cc1 (configuration not stated)	none (no result: Luc counter)
COc1ccc(CNc2ccc(C)cc2)cc1Br	none
NC(=S)C(c1ccccc1)c1ncc(C(F)(F)F)cc1Cl (configuration not stated)	RORg inh 6.31µM, Gal4-VP16 FLuc inconclusive (no result: Luc counter)
CCc1cc(C(=O)NNC(=S)Nc2cc(C)ccc2C)cs1	none
N#C/C(=C(/O)c1ccc(Br)s1)c1nc2ccccc2[nH]1	RORg inh 1µM (no result: Luc counter)
C[C@H](CCC(=O)NN)[C@@H]1CC[C@@H]2[C@H]3CC[C@H]4C[C@@H](O)CC[C@@]4(C)[C@@H]3CC[C@]21C	none (no result: RORg inh, Gal4-VP16 FLuc)
CNC(=S)Nc1ccc(Br)cc1	RORg inh 35.5µM
COCCCNC(=S)N/N=C/c1ccc(OC)cc1	RORg inh 5.6µM, Gal4-VP16 FLuc inconclusive (no result: Luc counter)
Clc1ccccc1Nc1c2c(nc3ncnn13)CCC2	RORg inh 10µM, Gal4-VP16 FLuc inconclusive
CC(=O)c1cccc(NC(=S)Nc2ccn(Cc3cccc4ccccc34)n2)c1	RORg inh 2.8µM, Gal4-VP16 FLuc 5µM
COC(=O)C1=C(C(=O)OC)[C@@H]2N(C)c3ccc(OC)cc3[C@@]23C[C@@H](C(=O)OC)N(S(=O)(=O)c2cccs2)C3=N1	none (no result: RORg inh, Gal4-VP16 FLuc)
C=C1C(N)CC2CC1C2(C)C (configuration not stated)	none
Cc1cc(NC(=O)c2cc(-c3ccco3)on2)n(-c2ccccc2)n1	RORg inh 7.9µM
COC(=O)C(CCSC)NS(=O)(=O)c1ccccc1Br (configuration not stated)	none (no result: Luc counter)
COC(=O)N=Nc1c(O)n(Cc2ccccc2)c2ccccc12	none (no result: Luc counter)
COC(=O)c1c(NC(=O)c2ccccc2)sc2c1CC(C)(C)NC2(C)C	none (no result: Luc counter)
COc1ccc(-c2[nH]c(-c3cccc(OC)c3)nc2SCC(=O)NCc2ccco2)cc1	none
CCn1c2ccccc2c2cc(/C=N/n3cn[nH]c3=S)ccc21	RORg inh 1.1µM, Gal4-VP16 FLuc 7.1µM
Cc1ccc(NC(=S)NC(=O)c2sc3ccccc3c2Cl)c(C(=O)O)c1	RORg inh 7.1µM, Gal4-VP16 FLuc inconclusive
CNC(=S)N/N=C/c1ccc(-c2cccc(C(=O)O)c2)o1	RORg inh 7.08µM, Gal4-VP16 FLuc inconclusive (no result: Luc counter)
COC(=O)NC(=S)Nc1ccc(Oc2ccc(Cl)cc2Cl)c(Cl)c1	RORg inh 2.2µM, Gal4-VP16 FLuc inconclusive
CCOc1ccc2ccccc2c1C1NC(=S)N(C)C(C)=C1C(=O)OC (configuration not stated)	none
O=C(N/N=C/C=C/c1ccccc1[N+](=O)[O-])c1ccncc1	RORg inh 11.2µM, Gal4-VP16 FLuc 20µM (no result: Luc counter)
CC(=O)N(C)C	none (no result: RORg inh, Gal4-VP16 FLuc)
CCc1nnc(NC(=O)c2ccc(S(=O)(=O)N3CCCc4ccccc43)cc2)o1	RORg inh 0.35µM, Gal4-VP16 FLuc 0.56µM
CCCCc1nc2cc(C(=O)N3CCCC(COC)C3)ccc2o1 (configuration not stated)	none (no result: Luc counter)
CC(C)(C)OC(=O)N1C=CCC1CN1C(=O)COCC1=O (configuration not stated)	none (no result: Luc counter)
CCCS(=O)(=O)c1cnc(C2COc3ccccc3O2)nc1N (configuration not stated)	RORg inh 0.63µM, Gal4-VP16 FLuc 1.3µM (no result: Luc counter)
CNc1cc(-c2ccccc2CN(C)C)ncn1	none (no result: Luc counter)
Cc1cccc(C(=O)NNC(=O)c2ccc(-c3ccccc3)cc2)c1	none
COc1cccc(/C=N/NC(N)=S)c1OCc1ccccc1Cl	RORg inh 3.2µM, Gal4-VP16 FLuc 4µM
COc1ccc(N/C(C)=C2/C(=O)C(=O)N(CCO)C2c2ccc([N+](=O)[O-])cc2)cc1 (configuration not stated)	none
CCc1ccc(S(=O)(=O)NC2CC(C)(C)NC(C)(C)C2)cc1	RORg inh 2µM (no result: Luc counter)
O=C(NCc1ccc2c(c1)OCO2)c1ccccn1	none
O=C(Nc1ccc(Cl)cc1)Nc1nnc(CSCc2ccccc2)s1	none
Cc1noc(/C=C/Nc2ccc(F)cc2F)c1[N+](=O)[O-]	RORg inh inconclusive, Luc counter inconclusive
COc1ccc(C(=O)NC2CCN(CC(=O)Nc3cccc(OC)c3)CC2)cc1	none (no result: Luc counter)
Nc1nc(NC(=O)c2ccccc2)nn1-c1ccccc1	none
